Source: PMC4336329 (PLoS ONE, 2015)
The campaign covered roughly 310,000 compounds. About 14,000 (4.5%) showed an effect of 50% or more. Effects have a minus sign here. Many of the other results were omitted from the sample, so strong results are more common in it than they were.

Target: human ether-à-go-go-related gene (hERG) potassium channel (human, UniProt Q12809)
Experiment: primary screen, population patch clamp on CHO cells stably expressing hERG; higher = less effect of the substance
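Note: peak tail current of the secondary pulse compared with the same well before compound.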

Sequence of human ether-à-go-go-related gene (hERG) potassium channel (Q12809 whole entry, looked up): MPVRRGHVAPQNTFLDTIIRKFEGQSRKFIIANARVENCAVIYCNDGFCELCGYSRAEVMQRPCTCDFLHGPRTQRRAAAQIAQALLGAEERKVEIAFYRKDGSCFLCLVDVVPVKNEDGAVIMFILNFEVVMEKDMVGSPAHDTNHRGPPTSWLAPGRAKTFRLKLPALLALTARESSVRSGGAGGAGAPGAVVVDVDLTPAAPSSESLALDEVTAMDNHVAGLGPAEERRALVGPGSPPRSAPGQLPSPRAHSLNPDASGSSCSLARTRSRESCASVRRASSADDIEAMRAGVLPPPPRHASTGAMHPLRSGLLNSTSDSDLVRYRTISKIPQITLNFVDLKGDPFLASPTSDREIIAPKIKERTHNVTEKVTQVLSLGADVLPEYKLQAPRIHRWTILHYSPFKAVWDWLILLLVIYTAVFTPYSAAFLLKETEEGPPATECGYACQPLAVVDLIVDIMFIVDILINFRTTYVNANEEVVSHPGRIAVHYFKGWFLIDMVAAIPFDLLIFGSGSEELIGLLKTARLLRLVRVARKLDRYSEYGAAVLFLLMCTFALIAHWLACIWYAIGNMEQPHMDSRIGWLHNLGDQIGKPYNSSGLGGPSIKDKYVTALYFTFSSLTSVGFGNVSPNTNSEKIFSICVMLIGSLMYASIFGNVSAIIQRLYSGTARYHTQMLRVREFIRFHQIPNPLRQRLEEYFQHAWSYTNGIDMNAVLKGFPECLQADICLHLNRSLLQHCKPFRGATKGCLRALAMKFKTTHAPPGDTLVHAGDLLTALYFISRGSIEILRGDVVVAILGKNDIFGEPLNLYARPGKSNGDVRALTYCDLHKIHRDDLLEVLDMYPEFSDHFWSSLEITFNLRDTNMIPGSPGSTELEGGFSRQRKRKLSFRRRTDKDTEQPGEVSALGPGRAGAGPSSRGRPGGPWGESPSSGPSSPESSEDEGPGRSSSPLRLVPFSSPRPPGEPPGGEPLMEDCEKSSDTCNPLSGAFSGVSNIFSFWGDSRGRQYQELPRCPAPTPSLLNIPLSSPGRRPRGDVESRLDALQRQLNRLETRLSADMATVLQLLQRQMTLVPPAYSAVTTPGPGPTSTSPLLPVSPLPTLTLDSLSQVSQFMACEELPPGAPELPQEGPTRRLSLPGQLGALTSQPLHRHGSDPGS

Row | SMILES | hERG current change (%, negative = inhibition) at 10uM [%]
1 | O=C(c1ccc2c3c(cccc13)CC2)C1CCCN(CC2CC2)C1 (centres unmarked) | -46.3
2 | O=C(C1CCC(C(=O)N2CCCCC2)CC1)N1CCCCC1 (centres unmarked) | 6.09
3 | COc1ccc(C(C)=O)cc1CN1CC=C(c2ccccc2)CC1 | -17
4 | COc1ccccc1NC(=O)Cn1cncc1-c1ccc([N+](=O)[O-])cc1 | 2.57
5 | Cc1ccc(C)c(C(=O)NC(C)c2ccc(-n3ccnc3)cc2)c1 (centres unmarked) | -62.4
6 | CCN(CC)S(=O)(=O)c1cccc(C(=O)Oc2cccnc2)c1 | -8.07
7 | CCN(c1cccc(C)c1)S(=O)(=O)c1nnc(NC(=O)c2ccco2)s1 | 3.8
8 | Cc1cccc(C(=O)Nc2ccc(C(=O)Nc3ccc(O)cc3)cc2)c1 | 12.5
9 | COc1ccc(Cl)cc1NC(=O)C(C)Sc1nnc(C2CC2)n1C1CC1 (centres unmarked) | -69.5
10 | COc1ccc(C(=O)N/C(=C\c2ccc3c(c2)OCO3)C(=O)N2CCOCC2)cc1 | 19.6
11 | Cn1c(SCC(=O)NC2CCCC2)nnc1-c1ccncc1 | 33.9
12 | O=C(Nc1cc(S(=O)(=O)N2CCOCC2)ccc1N1CCCC1)C1CC1 | -0.0868
13 | COc1ccc(-n2c(-c3ccc(Br)cc3)c[n+]3c2CCc2ccccc2-3)cc1.[Br-] | -85.2
14 | O=C(Nc1ccccc1)C1CCCN(C(=O)c2ccc(F)cc2)C1 (centres unmarked) | -51.8
15 | O=[N+]([O-])c1ccc(Sc2cc[n+]([O-])c3ccccc23)c([N+](=O)[O-])c1 | -65.3
16 | Cc1ccc(COCCN2CCN(S(=O)(=O)c3ccc(C)cc3)CCC2=O)cc1 | 6.17
17 | Cc1ccc(C)c(OCc2cc(C(=O)NC3CCN(Cc4ccccc4)CC3)no2)c1 | -41.1
18 | CCC(=O)N(C(=O)CC)N1CCN(c2ccncc2S(=O)(=O)N2CCCCC2)CC1 | -52.5
19 | Cc1ccc(CNC(=O)CCC2CCCN(C(=O)CCC(F)(F)F)C2)o1 (centres unmarked) | 3.62
20 | Brc1ccc(CSc2ccc3nnc(-c4ccccn4)n3n2)cc1 | -67.1
21 | Cc1cccn2c(=O)c3cc(C(=O)NC4CCCC4)c(=N)n(C4CCCC4)c3nc12 | -79.2
22 | O=C(NC(=S)NCC1CCCO1)c1cccc([N+](=O)[O-])c1 (centres unmarked) | 2.05
23 | O=C1CCC(=O)N1c1ccc(NC2CCN(Cc3ccccc3)CC2)c([N+](=O)[O-])c1 | 2.23
24 | COc1ccc(C(=O)Nc2sc3c(c2C(=O)O)CC(C)(C)OC3)cc1 | -2.18
25 | CCCCOc1cc(C(=O)OCCN(CC)CC)ccc1N | -60.6
26 | Br.CCn1c(=N)n(CC(=O)C(C)(C)C)c2ccccc21 | -21.1
27 | CS/C(=N/S(=O)(=O)c1ccc(C)cc1)c1ccccc1 | -3.56

Row | SMILES | hERG current change (%, negative = inhibition) at 10uM [%]
28 | O=C(CSc1ccc2nnc(-c3cccc(F)c3)n2n1)NCc1ccco1 | -65.5
29 | COc1ccc(CCN(C)C(=O)C2CCN(Cc3ccccc3)CC2)cc1OC.O=C(O)C(=O)O | 3.36
30 | Cc1ccc2sc(N(CCN(C)C)C(=O)/C=C/c3cccs3)nc2c1C.Cl | 11.8
31 | CCCSc1nc2c(cnn2-c2ccc(F)cc2)c(=O)[nH]1 | 6.84
32 | OC(CN1CCN(c2ccccc2F)CC1)c1ccc(F)cc1 (centres unmarked) | -19.3
33 | CCCCNC(=O)CCC(=O)Nc1ccc2nc(N3CCCCC3)cc(C)c2c1 | -18.5
34 | CCCCN(CCCNC(=O)CN1C(=O)COc2ccc(S(=O)(=O)N3CCC(C)CC3)cc21)Cc1ccccc1 | -76.6
35 | COC(=O)c1ccc(CC(=O)c2c(C)cc(O)cc2O)o1 | 0.801
36 | CCC(CC)C(=O)Nc1ccncc1 | 23.9
37 | COc1ccc(N2CCN(c3oc(-c4ccco4)nc3C#N)CC2)cc1 | -47.9
38 | COc1ccc(C(=O)Nc2ccc(N3CCOCC3)cc2)cc1OC | 1.36
39 | O=C(CN1CCCCCC1)NCc1ccccc1 | 10.1
40 | COC(=O)c1cccc(NCN2C(=O)c3ccccc3C2=O)c1 | 1.11
41 | Cc1ccc(NC(=O)CSc2nnc(CSc3nc(C)cc(C)n3)n2Cc2ccco2)c(C)c1 | -39.5
42 | Cc1[nH]c2ccc(Cl)cc2c(=O)c1CN1CCCC1 | 1.86
43 | COC1CCCN(C(=O)c2ccc(OC3CCN(CCc4ccccc4)CC3)cc2)C1 (centres unmarked) | -11.6
44 | Cc1cc(C(=O)NC(=S)Nc2cccc(NC(=O)C(C)C)c2)ccc1[N+](=O)[O-] | 3.95
45 | CCc1cc(Cn2nc(-c3ccccc3)cc2C(=O)NCC2CC2)on1 | -51.8
46 | Nn1c(SCC(=O)NC2CCCCC2)nnc1-c1ccccc1F | -3.17
47 | S=c1[nH]nc(-c2ccc3ccccc3n2)n1-c1ccc2c(c1)OCCO2 | 17.7
48 | CCOC(=O)C(NC(=O)c1cccnc1)(Nc1cccc(C)n1)C(F)(F)F (centres unmarked) | 1.24
49 | Cc1noc(C)c1COc1ccc(C(=O)OCc2nnc(-c3ccc(Cl)cc3)o2)cc1 | 10.1
50 | CC1(C)CC(CC(=O)NC(=S)Nc2ccc([N+](=O)[O-])cc2)C(=O)O1 (centres unmarked) | -21.2
51 | NC(=O)CSc1nnc(NC(=O)c2cccc(S(=O)(=O)N3CCCCC3)c2)s1 | 25.3
52 | C=C(C)CNC(=S)NN=C1c2ccccc2-c2ccccc21 | 6.79
53 | CC(C)CCNC(=O)CN(Cc1cccs1)C(=O)CCC(=O)Nc1nccs1 | -10.6
